High-throughput results as filed in PubChem.
Compounds with a hit are over-represented: about 7.4% of the library has one in this group of screens.
Rab9 prom act = Rab9 promoter activation; Huh7 Rab9 promoter-luciferase reporter, luminescence, 24 h; Potency, µM (titrated, usually from 9.22 µM), for inactives: at the highest dose activation, negative = inhibition, usual class: activators; hit rate 2.8% among 320,000; AID 485297; also: % of control where 0% means no effect; nearly all actives have a fitted effect of over 60% in size
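Luminescence read-out: Huh7 cells stably expressing Rab9-luciferase, treated 24 h with compound at 37 °C, then lysed with luciferase reagent for 10 min at ambient before reading.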
ELG1 genotox = inducers of genotoxicity in HEK293T ELG1-luciferase cells; Potency, µM (series often up to 46 µM), without a hit: top-dose activity change, positive = activation, hits mostly activators; HEK293T ELG1-luciferase reporter, luminescence, 16 h; hit rate 1.3% among 330,000; also: % of control where 0% means no effect; nearly all actives have a fitted effect of over 60% in size
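DMSO vehicle served as control against compound-treated ELG1-luciferase HEK293T cells; exposure lasted 16 hr at 37 °C and 5% CO2, followed by ONE-Glo luminescence detection after 30 min.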
SMN2 splice up = SMN2 splice variant enhancement; HEK293 SMN2-luciferase splicing reporter, luminescence, 30-36 h; Potency, µM (series often up to 46.1 µM), without a hit: at the top dose activity change, positive = activation, most hits filed as activators; hit rate 2.8% among 210,000; AID 1458; also: % of control where 0% means no effect; nearly all actives have a fitted effect of over 55% in size
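HEK293 cells carry an SMN2 minigene-luciferase reporter in which exon 7 inclusion puts luciferase in frame. Cells were seeded at 2000 cells/well, attached for 10-12 hours, then exposed to compounds for 30-36 hours at 37C before ONE-Glo luminescence.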
FLuc modulator = firefly luciferase modulation, counter-screen for miR-21 project | hit rate 6.9% among 360,000 | AID 588342 | Potency, µM (series often up to 57.5 µM), inactives show at the top dose activity change, negative = inhibition, usual class: inhibitors | purified FLuc, Km substrates, luminescence inhibition | P08659;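 also: plate controls were vehicle for no effect and reference inhibitor for full effect; nearly all actives have a fitted effect of over 55% in size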
Target sequence (P08659 whole entry, looked up): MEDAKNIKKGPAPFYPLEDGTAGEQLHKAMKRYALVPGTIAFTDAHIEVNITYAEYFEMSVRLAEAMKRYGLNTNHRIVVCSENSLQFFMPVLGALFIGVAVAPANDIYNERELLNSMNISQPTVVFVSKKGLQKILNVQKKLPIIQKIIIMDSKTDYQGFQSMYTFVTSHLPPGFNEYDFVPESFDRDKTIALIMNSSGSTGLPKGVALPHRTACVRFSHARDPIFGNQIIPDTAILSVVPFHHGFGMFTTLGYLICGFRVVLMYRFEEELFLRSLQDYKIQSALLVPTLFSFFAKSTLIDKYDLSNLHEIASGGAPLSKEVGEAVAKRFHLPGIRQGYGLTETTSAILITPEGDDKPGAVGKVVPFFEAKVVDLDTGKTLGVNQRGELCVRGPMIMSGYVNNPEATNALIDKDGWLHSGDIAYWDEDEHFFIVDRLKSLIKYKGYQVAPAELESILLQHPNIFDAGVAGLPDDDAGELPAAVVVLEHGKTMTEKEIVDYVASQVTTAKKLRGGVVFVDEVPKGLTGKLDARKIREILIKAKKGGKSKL
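Purified P. pyralis luciferase, 10 nM final, with Km-level 10 uM D-luciferin and 10 uM ATP in 50 mM Tris acetate pH 7.5, 10 mM Mg acetate, 0.01% Tween-20, 0.05% BSA; 6-point qHTS titration about 60 µM downward; luminescence read.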
NPC1 prom act = activates the NPC1 promoter; Huh7 NPC1 promoter luciferase reporter, 24 h; Potency, µM (doses to about 9.22 µM), for the others: top-dose activation, most hits filed as activators; hit rate 2.4% among 320,000; AID 485313; also: % of control where 0% means no effect; nearly all actives have a fitted effect of over 60% in size
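Luminescence read-out of NPC1 promoter-driven luciferase in stably transfected Huh7 cells; compounds delivered in DMSO and left 24 h at 37C, 5% CO2, qHTS titration format.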
Starred values were filed as active, the others as inactive; ? = inconclusive; . = no result given; [ ] = dose if it differs, or a comment. Calls follow the shape of the dose curve; as a rule, active = well fitted curve in the direction sought with a large enough effect; inconclusive = small, poorly fitted or top-dose-only effect, or another doubt; inactive = no such curve, though single readings can be large; an effect the other way counts as inactive or inconclusive. Potency is read from the fitted curve at half-maximal effect.

SMILES	Rab9 prom act	ELG1 genotox	SMN2 splice up	FLuc modulator	NPC1 prom act
CCOc1ccc2nc(NC(=O)COC)sc2c1	1.3µM*	2µM*	11µM*	5.4µM*	2µM*
COc1ccccc1CNC(=O)C1CCN(S(=O)(=O)Cc2ccccc2)CC1	.	.	.	1%	.
O=C(Nc1ccc(F)cc1)C1CCCCC1	18%	2%	-12%	-4%	3%
CCCCN(CC)C(=O)c1cc2c(=O)n3cccc(C)c3nc2n1C	.	.	.	-2%	.
COc1ccccc1CNC(=O)COC(=O)c1ccc(-n2cnnn2)cc1	4%	6%	.	-1%	-3%
O=C(CSc1ncccc1-c1nc2ccccc2[nH]1)N1CCN(c2ccccc2F)CC1	21%	-2%	-19%	19µM*	-11%
O=C(Cc1ccc(Br)cc1)N1CCc2ccccc2C1	?	?	.	17µM*	?
CN(Cc1cccnc1)C(=O)c1cc(COc2ccc3c(c2)CCCC3)on1	?	?	.	11µM*	1.3µM*
COc1ccc(OC)c2sc(NC(=O)c3ccc(Br)s3)nc12	-7%	0%	16%	1%	1%
CCN(CC)c1ccc(C=Nc2ccc(N(C)C)cc2)c(O)c1	15%	13µM*	-1%	8.5µM*	0%
Cc1cccnc1NC(=O)c1ccc(COc2ccccc2)o1	4%	4%	.	0%	-4%
Cc1cccc(NC(=O)Nc2ccc(S(N)(=O)=O)cc2)c1	11%	2%	.	?	14%
O=C(CCBr)N1CCN(C(=O)CCBr)CC1	.	.	-20%	.	.
O=C(Nc1ccccc1F)Nc1cccc2ccc(O)cc12	?	0%	.	17µM*	19%
COc1ccc(C(=O)O/N=C(\N)c2ccccc2)cc1	1.4µM*	1.8µM*	.	0.21µM*	0.5µM*
CCOc1ccc(-c2nnc(-c3ccccc3)o2)cc1	0.71µM*	?	0.56µM*	1.1µM*	1.6µM*
O=C(N/N=C/c1ccc(O)cc1)c1ccc(NC(=O)c2ccccc2Br)cc1	-6%	-1%	39%	?	-1%
COc1ccc(C(=O)CC2SC(N)=NC2=O)cc1 (centres undefined)	-6%	5%	.	-11%	5%
Cc1ccc(C)c(N2CCN(C(=O)c3cc(S(=O)(=O)N4CCOCC4)ccc3F)CC2)c1	-9%	-2%	-27%	3%	-3%
O=C(Nc1nc(=O)c2ccccc2s1)c1ccc(F)cc1	3.2µM*	?	14µM*	2.1µM*	?
NS(=O)(=O)c1ccc(NC(=O)COC(=O)C2CCCCC2)cc1	-3%	1%	1%	?	1%
CCC(=O)Oc1ccc(C(=O)Nc2ccc3c(c2)C(=O)N(C2CCCCC2)C3=O)cc1	-2%	-5%	6%	0%	-2%
O=C(NC1CC1)c1cc(-c2ccco2)nc2ccccc12	2%	0%	.	-15%	-2%
Cc1c(Cl)c(=O)n2c(=O)c(Cl)c(C)n12	0%	0%	6%	2%	0%
O=C(COc1ccccc1[N+](=O)[O-])N1CCCc2ccccc21	10%	-2%	.	-8%	2%
SMILES	Rab9 prom act	ELG1 genotox	SMN2 splice up	FLuc modulator	NPC1 prom act
COc1ccc(OCC(=O)Nc2ccccc2O)cc1	?	9.2µM*	-7%	21µM*	25%
COc1ccc(-c2noc(=O)n2Cc2ccccc2F)cc1	4%	1%	.	4%	0%
CCCCOc1ccc(-c2cn3ccccc3n2)cc1[N+](=O)[O-]	2.8µM*	?	6.3µM*	2.1µM*	?
COc1ccc(CNC(=O)c2cc(S(=O)(=O)N3CCOCC3)cn2C)cc1	3%	1%	.	2%	-1%
CCn1cc(Br)c(C(=O)Nc2ccc(F)c(Cl)c2)n1	2.8µM*	?	11%	17µM*	2.2µM*
CC(=O)c1ccc(-c2ccc(C(=O)Nc3nc(C)c(C(C)=O)s3)o2)cc1	2%	3%	.	-2%	1%
O=C(Nc1ccccc1Br)c1ccc(N2CCCC2=O)cc1	2.5µM*	?	.	15µM*	?
C[C@H](CO)N1C[C@H](C)[C@@H](CN(C)C(=O)NC2CCCCC2)Oc2ccc(NC(=O)CCC(F)(F)F)cc2C1=O	.	2%	.	.	.
Cc1cc(O)c2c(C)c(CC(=O)N3CCCCC3)c(=O)oc2c1	.	.	-12%	3%	.
COc1cccc(C(=O)Nc2ccc3nc(SCC(=O)N4CCOCC4)sc3c2)c1	.	.	.	15µM*	.
CC(=O)N1CCc2cc(S(=O)(=O)NC(CC(C)C)C(=O)NCCc3ccc(C)cc3)ccc21 (centres undefined)	.	.	5%	-2%	.
CCN(C(=O)Cn1c(=O)n(-c2ccccc2)c(=O)c2ccc(C(=O)NCc3ccc4c(c3)OCO4)cc21)c1cccc(C)c1	.	.	-14%	2%	.
O=c1ccc2cc3c(-c4ccccc4)coc3cc2o1	3%	7%	.	19µM*	-1%
COc1cc(/C=N/N=C/c2cc(OC)c(O)c(OC)c2)cc(OC)c1O	0%	3%	14%	17µM*	0%
COc1cccc(NC(=O)c2cc3ccccc3o/c2=N\O)c1	0.71µM*	0.41µM*	.	0.54µM*	0.79µM*
Cc1ccc(/C=C(\C#N)C(=O)Nc2cccc(Cl)c2)o1	.	.	?	-14%	.
COc1ccc(C(=O)CNc2ccc(C)cc2C)cc1	36%	12%	.	12µM*	23%
O=C(Nc1cccnc1)c1ccc(Br)s1	26%	5%	-12%	7%[2.3 µM]	14%
COc1ccc(CCC(=O)Nc2nc3ccccc3[nH]2)cc1	2.2µM*	?	-1%	?	3.5µM*
CCOC(=O)c1c(C)[nH]c(C(=O)COC(=O)CNC(=O)C2CCCCC2)c1C	7%	4%	?	3µM*	-1%
Nc1nc2ccc(Cc3ccncc3)cc2s1	?	?	.	17µM*	19%
N#Cc1c(-c2ccccc2)no[n+]1[O-]	.	.	20%	.	.
CCN(CC)S(=O)(=O)c1cc(C(=O)Nc2ccccc2C(=O)O)ccc1OC	0%	5%	10%	6µM*	16%
Cc1ccc(OCC(=O)O/N=C(\N)c2ccncc2)c(C)c1	3.5µM*	15µM*	.	11µM*	3.2µM*
O=C(N/N=C/C(Cl)=C\c1ccccc1)c1cccs1	2µM*	?	.	2.7µM*	2.5µM*
COc1ccc(Oc2ccc(NC(=O)c3ccccc3C)cc2)cc1	-10%	-12%	-14%	-17%	-9%
COc1cc2cc(C#N)c(SCC(=O)N3CCOCC3)nc2cc1OC	4%	9%	13µM*	-1%	14%
CCN1C(=O)/C(=C/c2cnn(C)c2C)SC1=S	-4%	-1%	21%	-9%	0%
CC(=O)Oc1cccc(NC(=O)c2ccc3c(c2)C(=O)N(CC(C)C)C3=O)c1	-5%	?	.	11µM*	1%
CCOc1ccccc1OCCCCOc1ccccc1F	-6%	0%	0%	-9%	-8%
